High-throughput results deposited in PubChem by National Center for Advancing Translational Sciences (NCATS).
CHX counter: Cycloheximide Counterscreen for Small Molecule Inhibitors of Shiga Toxin | max response, % | cell reporter, cycloheximide protein synthesis inhibition counterscreen | hit rate 12% among 300,000; in the data active = max response mostly above about 13%, no sharp cut-off; inactive = mostly below about 14%; also: read at 38.3 µM for the half of the compounds with a filed dose; 0% is about no effect
Giardia FBPA inh: qHTS Assay for Inhibitors of Fructose-1,6-bisphosphate Aldolase from Giardia Lamblia. A8B2U2. purified Giardia FBPA. Potency, µM (series often up to 59.6 µM), without a hit: at the top dose activity, negative = inhibition, most hits filed as inhibitors. hit rate 0.71% among 290,000. AID 2451, 2010; also: potency is read from the fitted curve at half-maximal effect; % is scaled to controls: 0 for no effect and ±100 for the full control effect; nearly all actives have a fitted effect of over 55% in size
Target sequence (A8B2U2 whole entry, looked up): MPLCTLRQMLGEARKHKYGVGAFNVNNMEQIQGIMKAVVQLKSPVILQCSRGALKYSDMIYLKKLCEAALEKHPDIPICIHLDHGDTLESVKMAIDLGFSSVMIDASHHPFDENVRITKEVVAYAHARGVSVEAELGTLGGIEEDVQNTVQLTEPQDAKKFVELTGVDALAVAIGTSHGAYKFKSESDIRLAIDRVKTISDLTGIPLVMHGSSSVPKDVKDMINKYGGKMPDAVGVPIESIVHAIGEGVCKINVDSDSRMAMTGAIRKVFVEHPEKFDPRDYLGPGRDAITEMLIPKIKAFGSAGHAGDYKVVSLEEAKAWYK
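Giardia FBPA (40 nM reagent) was preincubated 10 min at RT with compound (up to 57.5 uM final), then substrate plus GAPDH/TPI/NAD/arsenate coupling system with diaphorase/resazurin was added; resorufin fluorescence (525/598 nm) was read after 20 min.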
Pf growth 96h: Primary qHTS for delayed death inhibitors of the malarial parasite plastid, 96 hour incubation; P. falciparum luciferase reporter growth, 96 h; Potency, µM (top dose mostly 28.7 µM), for inactives: at the top dose activity change, negative = inhibition, usual class: inhibitors; hit rate 6.9% among 320,000; also: potency is read from the fitted curve at half-maximal effect; % is scaled to controls: 0 for no effect and ±100 for the full control effect
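P. falciparum expressing integrated firefly luciferase grown in erythrocytes (2% hematocrit, 0.05% parasitemia final) with compounds for 96 hours at 37 C, 5% CO2. Growth inhibition read as loss of luminescence after adding luciferase detection reagent.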
Pf growth 48h: Primary qHTS for delayed death inhibitors of the malarial parasite plastid, 48 hour incubation. Potency, µM (titrated, usually from 28.7 µM), for inactives: at the top dose activity change, negative = inhibition, usual class: inhibitors. P. falciparum luciferase growth in erythrocytes, 48 h. hit rate 5.9% among 310,000. AID 504832, 2011; also: potency is read from the fitted curve at half-maximal effect; % is scaled to controls: 0 for no effect and ±100 for the full control effect
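Firefly luciferase activity from engineered P. falciparum reports growth; inhibitors lower the luminescent signal. Cultures contained 2% hematocrit erythrocytes at 0.1% final parasitemia.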
NS1 function inh: qHTS Assay for Inhibitors of Influenza NS1 Protein Function | Potency, µM (doses to about 46.1 µM), without a hit: at the highest dose activity, positive = more growth | hit rate 0.4% among 270,000; calls by dose curve; also: potency is read from the fitted curve at half-maximal effect; actives are rising curves; nearly all actives have a fitted effect of over 50% in size
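OD600 was taken as the measure of yeast growth restored by compound in an NS1-expressing S. cerevisiae strain. Cells had been washed out of glucose medium and diluted 1:100 into galactose -URA medium, pH 6.0.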
Shiga inhibitor: A qHTS for Small Molecule Inhibitors of Shiga Toxin. Vero cells, Shiga toxin protein synthesis inhibition reporter. hit rate 9.2% among 290,000. inhibition, % at 38.7 µM. AID 2315, 2010; in the data active = inhibition mostly above about 28%, no sharp cut-off; inactive = mostly below about 43%; also: 0% is about no effect
Active calls of the source: *; i = inactive; ? = inconclusive; / = no result shown; ! = not confirmed by another sample; [ ] = another dose, or the depositor's remark. Rows were chosen to be rich in hits. Some 21% of all compounds tested hit in one or more screens of this group. Unless noted, calls follow the shape of the dose curve; as a rule, active = well fitted curve in the direction sought with a large enough effect; inconclusive = small, poorly fitted or top-dose-only effect, or another doubt; inactive = no such curve, though single readings can be large; an effect the other way counts as inactive or inconclusive.

SMILES	CHX counter	Giardia FBPA inh	Pf growth 96h	Pf growth 48h	NS1 function inh	Shiga inhibitor
CN(C)C(=O)c1ccc(-c2ccc3ncnc(NCc4cccs4)c3c2)cc1	/	-6%	/	/	/	/
O=C(Nc1ccccc1N1CCOCC1)c1ccc([N+](=O)[O-])o1	-1	/	37%	-1%	14%	-17
Cn1nnc(NC(=S)NC(=O)c2ccc(-c3ccc(Br)cc3)o2)n1	11	?	?	20%	/	16
Cn1c(NC(=O)c2ccco2)c(-c2ccc(Cl)cc2)c(=O)c2ccccc21	-2	-4%	/	6%	2%	-21
O=C(N/N=C\c1cccnc1)c1ccc(Cl)s1	11	2%	?	4%	-3%	20
O=C(N/N=C/c1ccccc1O)C(=O)Nc1ccccn1	24*	14%	?	?	/	77*
COCCN(C(=O)Cc1cccs1)C(C(=O)NCc1ccc(OC)cc1)c1ccc(OC)cc1 (configuration not stated)	-2	-1%	?	13µM*	-6%	10
Cc1ccc(S(=O)(=O)N2CCOCC2)cc1NC(=O)CSc1nnc2cc(C)c3ccccc3n12	-2	1%	13µM*	5.9µM*	8%	-3
COc1ccc(C(=O)O/N=C(\N)c2cccc(C)c2)cc1OC	36*	-2%	?	59%	-73%	45*
COc1cc(/C=N/NC(=O)c2csc3c2CCCC3)cc(OC)c1O	-3	-8%	-19%	2%	-24%	17*
COc1ccc(NC(=O)CN(C)C(=O)c2cn(-c3ccccc3)nc2-c2ccc(Cl)cc2)cc1	/	/	?	10µM*	/	/
COc1ccc(/C(N)=N/OC(=O)CCc2ccccc2)cc1	52*	-11%	-3%	19%	-1%	93*
O=C(Nc1ccc(-c2nc3cc(NC(=O)c4cccs4)ccc3o2)cc1)c1cccs1	0	8%	?	30%	20%	-1
Nc1nc(Cl)nc2c1ncn2C1OC(CO)C(O)C1F (configuration not stated)	-3	7%	/	/	/	-10
Cc1cc(N(C)C)nc(Nc2ccccc2)n1	/	/	12µM*	13µM*	/	/
COc1cccc(C(=O)Nc2ccc(N3CCN(Cc4ccccc4)CC3)cc2)c1	13	-1%	?	/	8%	43*
COc1sc(SC)cc1/C=N/NC(=O)c1ccncc1	-1	15%	15%	10%	-3%	5
CCOc1ccc2nc3cc(NCc4ccc(OC)cc4)ccc3c(N)c2c1	2	-3%	2.6µM*	2.3µM*	2%	-5
O=C(CCOc1ccccc1)Nc1ccccc1	27*	2%	12µM*	17%	-9%	41
O=Cc1c(NCc2ccco2)nc2ccccn2c1=O	16*	-3%	5%	41%	-3%	24
CCOc1cccc(-c2c(C(=O)N/N=C/c3ccc(C)s3)nnn2-c2nonc2N)c1	-3	/	15µM*	?	18%	10
CCNc1ncc2nc(-c3ccc(Cl)cc3)c(=O)n(C[C@H]3CCCO3)c2n1	/	-4%	/	/	/	/
CCC(=O)Nc1cc(Cl)ccc1N1CCN(C(=O)CC)CC1	-2	-10%	17%	?	2%	-5
Cc1cc(C)c(S(=O)(=O)Nc2cccc(S(=O)(=O)NC3=NCCC3)c2)c(C)c1	-1	-11%	6%	-88%	-4%	3
CCC(C(=O)NC1CCCC1)N(C(=O)c1snc(C(N)=O)c1N)c1ccc(C)cc1C (configuration not stated)	-4	9%	?	?	5%	2
SMILES	CHX counter	Giardia FBPA inh	Pf growth 96h	Pf growth 48h	NS1 function inh	Shiga inhibitor
Brc1ccc(CN2C3=NCCCN3c3ccccc32)cc1	-7	6%	131%	12µM*	-7%	-13
CCOc1ccc(CN(C)C(=O)CNC(=O)c2cc(OC)c(OC)c(OC)c2)cc1	-6	3%	-17%	-18%	0%	9
CC(C)CC(NC(=O)NC(CCC(=O)O)C(=O)O)C(=O)O (configuration not stated)	-3	1%	/	/	/	-7
CCOCCCn1c(C)nc2c(c1=O)c1nc3ccccc3nc1n2-c1ccc(C)cc1	3	-1%	?	0%	-15%	-3
Brc1ccc(CSc2ccc3nnc(-c4ccccn4)n3n2)cc1	-5	7%	2.9µM*	2.6µM*	/	-12
O=C(CSc1ccc(Br)cc1)N1CCOCC1	27*	9%	36%	-1%[0.00184 µM]	2%	46*
Cc1c(/C=N/NC(=O)c2cccs2)c2ccccc2n1Cc1ccccc1Cl	23*	-1%	?	?	0%	30*
O=C(NCCCCc1ccccc1)c1ccc(Br)o1	18*	3%	-21%	-22%	-39%	15
CCOC(=O)Nc1ccc2c(c1)N(C(=O)CCN(CC)CC)c1ccccc1S2=O (configuration not stated)	6	1%	82%	11%	-5%	-7
Cc1nc2nc(SCC(=O)N3CCOCC3)nn2c(C)c1Cc1c(F)cccc1Cl	13	10%	31%	3.7µM*	-1%	-16
COc1cc(NC(=O)c2ccccc2-n2cnnn2)cc(OC)c1	/	/	20%	-13%	/	/
CSCC[C@H](NC(=O)[C@H](CCC(N)=O)NC(=O)[C@H](CCCCN)NC(=O)[C@H](CCCNC(=N)N)NC(=O)[C@H](Cc1ccc(O)cc1)NC(=O)[C@H](CCCNC(=N)N)NC(=O)[C@H](CO)NC(=O)[C@H](Cc1ccc(O)cc1)NC(=O)[C@H](CO)NC(=O)[C@H](CC(=O)O)NC(=O)[C@@H](NC(=O)[C@@H](N)Cc1ccccc1)[C@@H](C)O)C(=O)N[C@@H](C)C(=O)N[C@H](C(=O)N[C@@H](CCCCN)C(=O)N[C@@H](CCCCN)C(=O)N[C@@H](Cc1ccc(O)cc1)C(=O)N[C@@H](CC(C)C)C(=O)N[C@@H](C)C(=O)N[C@@H](C)C(=O)N[C@H](C(=O)N[C@@H](CC(C)C)C(=O)NCC(=O)N[C@@H](CCCCN)C(=O)N[C@@H](CCCNC(=N)N)C(=O)N[C@@H](Cc1ccc(O)cc1)C(=O)N[C@@H](CCCCN)C(=O)N[C@@H](CCC(N)=O)C(=O)N[C@@H](CCCNC(=N)N)C(=O)N[C@H](C(=O)N[C@@H](CCCCN)C(=O)N[C@@H](CC(N)=O)C(=O)N[C@@H](CCCCN)C(N)=O)C(C)C)C(C)C)C(C)C	-9	4%	/	/	/	-11
CCCCCCCCCCCCCCCCCCOC[C@@H](O)COP(=O)([O-])OCC[N+](C)(C)C	/	6%	/	/	/	/
CCC1Cc2cc(O)ccc2C2=C1c1ccc(O)cc1CC2CC (configuration not stated)	-8	-2%	/	/	/	-10
O=C(CSc1nc2ccccc2o1)N1CCOCC1	27*	-19%	61%	17%	2%	42*
Cc1c(Cl)cccc1NC(=O)Nc1ccn(C)n1	10	3%	?	19%	-8%	45
CN(C(=O)CCN1C(=O)S/C(=C\c2ccccc2)C1=O)C1CCS(=O)(=O)C1 (configuration not stated)	1	13%	?	?	-5%	-1
CCN(CC)CCCN(Cc1cc2cc(OC)ccc2[nH]c1=O)C(=O)Nc1ccccc1	-5	3%	?	9.3µM*	-2%	-3
COc1ccc(CN(C)CC(=O)Nc2cc(OC)c([N+](=O)[O-])cc2C)c(OC)c1	-4	-8%	?	?	-6%	-5
